# Measurements taken from PubChem BioAssay (NCI).
# Compounds without any hit were thinned out: in the full panel of roughly 79,000, 15% have a hit. A number with no mark means an inactive call. Activity calls are given as the source filed them. Rule as the data show it: active = growth inhibition above about 70%; inactive = the rest. Where a SMILES comes first, the peptide text is derived from it. The star is where a group is joined. Cbz = O=C(OCc1ccccc1)*; NHNH2 = NN*
# Key:
# [1] = NCI Yeast Anticancer Drug Screen. Data for the rad50 strain (AID 155);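 also: 0% = growth of vehicle-only cultures of the same strain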; settings: S. cerevisiae rad50 strain growth inhibition; at 50.0 µM; stronger effect = higher value
# Summary of the method: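 Compounds were tested on a yeast strain with an engineered DNA damage repair alteration; the reported value is growth inhibition normalised to vehicle treatment.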
# [2] = NCI Yeast Anticancer Drug Screen. Data for the mec2-1 strain (AID 157); settings: S. cerevisiae mec2-1 strain, at 50.0 µM, stronger effect = higher value
# Summary of the method: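 Yeast mec2-1 mutant treated with compound. Readout: growth inhibition vs vehicle controls.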
# [3] = NCI Yeast Anticancer Drug Screen. Data for the sgs1 mgt1 strain (AID 161);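 also: 0% = growth of cultures given vehicle only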; settings: S. cerevisiae sgs1 mgt1 strain, at 50.0 µM, stronger effect = higher value
# Summary of the method: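 Test agents were incubated with a DNA-repair-mutant yeast strain. Growth was then read and compared against vehicle-treated controls.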
# [4] = NCI Yeast Anticancer Drug Screen. Data for the cln2 rad14 strain (AID 165);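 also: 0% = growth equal to vehicle treated cultures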; settings: S. cerevisiae cln2 rad14 strain, at 50.0 µM, stronger effect = higher value
# Summary of the method: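 cln2 rad14 yeast strain; compound exposure; growth inhibition read vs vehicle controls.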
# [5] = NCI Yeast Anticancer Drug Screen. Data for the bub3 strain (AID 167); settings: S. cerevisiae bub3 mutant strain, at 50.0 µM, stronger effect = higher value
# Summary of the method: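 Growth of a checkpoint-deficient yeast mutant is measured after compound exposure. Values represent inhibition relative to vehicle.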
# [6] = NCI Yeast Anticancer Drug Screen. Data for the mlh1 rad18 strain (AID 175); settings: S. cerevisiae mlh1 rad18 strain growth inhibition; at 50.0 µM; stronger effect = higher value
# Summary of the method: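 Yeast w/ defined DNA-repair lesions; compound exposure; growth vs vehicle controls → % inhibition.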
Structure (SMILES),growth inhibition [1],growth inhibition [2] [%],growth inhibition [3],growth inhibition [4] [%],growth inhibition [5] [%],growth inhibition [6] [%]
NC(=O)C(=CNC(=S)Nc1ccc(S(=O)(=O)Nc2ccccn2)cc1)C(N)=O,-31.8%,-8.3,22.3%,-4.1,11.3,-26.8
NC(=O)Oc1cccc(OC(N)=O)c1,8.95%,-6.25,13.9%,3.8,18.8,13.6
CCCCCCC1(C)CCC(=O)O1 (stereo not given),15.3%,8.45,6.2%,-6.25,-5.9,14.4
O=C(NC1COB(c2cccc([N+](=O)[O-])c2)OC1c1ccc([N+](=O)[O-])cc1)C(Cl)Cl (stereo not given),12.8%,27.9,5.65%,-23.9,15.7,63.5
COC(=O)CC(NC(=O)OCc1ccccc1)C(=O)NC(CC(=O)OC)C(=O)NC(CC(=O)OC)C(=O)NC(CC(=O)OC)C(=O)NC(CC(=O)OC)C(=O)NC(CC(=O)OC)C(=O)NN (stereo not given) (Cbz-D(OMe)D(OMe)D(OMe)D(OMe)D(OMe)D(OMe)-NHNH2; configuration not given here),-18.6%,-16.9,-24.6%,20.6,25.7,-18.5
O=C(O)CN1CCCCC1,-5.65%,5.5,-3.8%,-27.1,-4.1,-6.65
CC(=O)NC(CCCN(Cc1ccccc1)C(=O)NCCCl)C(=O)NCc1ccccc1 (stereo not given),13.7%,-25.5,4.5%,5.7,-33.7,-18.6
CCN(CC)C(=O)Cc1[nH][nH]c(=O)c1C(=O)N(CC)CC,-31.9%,2.45,-42.9%,-7.6,-28.6,-41.3
CC(C(=O)c1ccc(Cl)cc1)C1=NC2NN(c3ccccc3)C(=O)C2=C1C(C)C(=O)c1ccc(Cl)cc1 (stereo not given),10.5%,-12.3,6%,-0.3,1.8,3.25
O=C(O)C(c1ccccc1)C1(O)CC2CCC1C2 (stereo not given),-38%,-45.5,-36.6%,-10.7,-56,-54.5
CCCNc1cc2c(cc1Br)-c1ccccc1C2=O,-18.8%,-3,-10.2%,-16.1,19.1,-0.65
CC(C)=NNC(=O)c1ccccc1CC(O)(c1ccccc1)c1ccccc1,22.1%,5.25,10.2%,-35.6,-24.4,15.2
CCOC(=O)C/C(O)=C(\N=Nc1nc[nH]c1C(N)=O)C(=O)OCC,1.2%,23.7,-9.9%,-1.8,16.1,-0.65
CCOC(=O)CCC(NC(=O)OCc1ccccc1)C(=O)NC(CCC(=O)OCC)C(=O)NC(CCC(=O)OCC)C(=O)NC(CCC(=O)OCC)C(=O)NC(CCC(=O)OCC)C(=O)NC(CCC(=O)OCC)C(=O)NC(CCC(=O)OCC)C(=O)OCC (stereo not given),-23.8%,-16.5,-10.2%,26.2,-10.7,2.2
CCCCNC(=O)c1c(Cl)c(Cl)c(Cl)c(Cl)c1C(=O)O,37.3%,17.1,4.85%,17.5,16.5,28.2
COC1CCC(/C(C#N)=C/C2CCC(OC)C(OC)C2)CC1 (stereo not given),77.1% (active),66.8,77.7% (active),-8.7,68.8,63
COc1ccc(/C=C2/C(=O)N=C(NC(C)=O)N2C)cc1OC,-13.8%,-14.2,-13.7%,-2.1,4.7,4.55
COC(=O)c1cc2ccccc2c2c3c(ccc12)OCO3,9.4%,-0.15,-10.3%,-43.6,-4.05,-14.3
COc1ccc(-c2cc(-c3ccco3)c(C#N)c(=S)n2C2OC(COC(C)=O)C(OC(C)=O)C(OC(C)=O)C2OC(C)=O)cc1 (stereo not given),19.6%,-4.25,12.7%,-2.75,4.25,34.2
CCCCCCCCCCCCOP(=O)(O)OP(=O)(O)OCC1OC(n2cc(C)c(=O)[nH]c2=O)CC1O (stereo not given),35.4%,13.9,47%,14.7,14.4,7.55

Structure (SMILES),growth inhibition [1],growth inhibition [2] [%],growth inhibition [3],growth inhibition [4] [%],growth inhibition [5] [%],growth inhibition [6] [%]
CCCCCCCCCCCCCCCC(=O)NOCc1cscn1,-0.8%,-29.1,-3.25%,-22.1,-12.8,6.1
O=NNc1ccc(-c2ccc(NN=O)cc2)cc1,19.4%,0.75,10.8%,10.2,-10.1,8.95
Cc1ccc(S(=O)(=O)OCCN(CCOS(=O)(=O)c2ccc(C)cc2)c2cccc(Cl)c2)cc1,14.1%,2.35,4.65%,19,-4.45,29.9
O=C(Nc1ccc([N+](=O)[O-])cc1)OCc1ccccc1,-14.1%,-0.05,-9.35%,0.7,1.7,-16
O=C(O)CN=CC(O)C(O)C(O)C(O)CO (stereo not given),-9.8%,-3.8,3.9%,4.4,9.15,-2.45
CCOC(=O)N1CCN(c2ccc3ccc(N)nc3n2)CC1,22.1%,-12.7,28.8%,-4.65,18.9,16.9
C=CC1C(C(=O)Nc2ccccc2)CN1C (stereo not given),7.1%,14.4,-4.15%,18.3,10.9,-3.4
NC(Cc1ccccc1)=NCC(=O)O,-40.5%,-7.9,-29.4%,-79.9,-19.7,-25.2
CCOCCOC(=O)Nc1ccc(C)c(NC(=O)OCCOCC)c1,-0.55%,-18.8,8.65%,4.45,5.35,-4.8
Cc1cccc(C(C)(C)C)c1NC(=O)CC1C(=O)Nc2ccccc2S1(=O)=O (stereo not given),4.85%,1.8,-4.4%,8.95,9.5,23.9
C[N+](C)(C)c1cc(Br)c(O)c(Br)c1,1.85%,31.9,12%,-2.75,41.2,33
COC[N+](C)(C)C,-2.55%,-6.25,-7.6%,2.4,7.2,10.5
CCOc1ccc(NC(C)=O)c([N+](=O)[O-])c1,-7.05%,-1.25,21%,9.45,-3.35,2.55
c1ccc2c(OCCSCCCCCCCCCCSCCOc3cccc4ccccc34)cccc2c1,18.9%,-5.55,-2.25%,7.75,-3.6,-9.25
Cc1ccc2oc(=O)c(C(=O)Nc3nc(C45CC6CC(CC(C6)C4)C5)cs3)cc2c1,-23.1%,-22.9,-23.6%,13,-30.5,-26.2
COc1ccc(Cl)cc1C(c1cc(Cl)ccc1OC)C(Cl)(Cl)Cl,-7.35%,-1.6,-9.05%,-23.6,-16.6,-13.4
CC1(O)CC2(O)C=CC3=C(C(=O)c4cccc(O)c4C3=O)C2(O)C(=O)C1O (stereo not given),14.2%,4.1,30.4%,15.8,22.9,16.6
CN(C)NC(=O)Nc1cccc2ccccc12,-25.2%,-22.3,-6.15%,-22.4,-26.9,-20.4
N#Cc1nc[nH]c1C(N)=O,-2.4%,0.25,-14.2%,11.8,11,6.25
C/C=C(\C)C(=O)OC1C2C(C)C(=O)OC2C(O)C(C)C2C=CC(=O)C21C (stereo not given),-21.1%,-23.5,-7.9%,9.4,-21.4,6.5
